High-throughput results (PubChem)
An excerpt weighted towards active compounds, which were near 1.7% of everything screened.
GLP1R inv ag – inverse agonists of human GLP-1 receptor; Potency, µM (titrated, usually from 38.3 µM), without a hit: at the highest dose activity change, negative = inhibition, hits mostly inhibitors; P43220; HEK293 GLP-1R CRE-luciferase, luminescence, 24 h; GLP-1R form is constitutively active; AID 624417; 1.6% of 410,000 active; note: % is set by controls: 0 for no effect and ±100 for the full control effect; nearly all actives have a fitted effect of over 55% in size
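Inverse agonists were sought by their lowering of basal cAMP reporter luciferase output in HEK293 cells stably carrying constitutively active human GLP-1R, after 24 h compound treatment.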
GLP-1R agonist – agonists of human GLP-1 receptor; P43220; 0.007% of 380,000 active; Potency, µM (series often up to 45.6 µM), for the others: top-dose activation, most hits filed as activators; HEK293 GLP-1R CRE-luciferase, luminescence, 4-6 h; cells express a hypersensitive GLP-1R form; note: % of control where 0% means no effect
PTHR1 agonist – activates the human parathyroid hormone receptor PTHR1; AID 743266; Potency, µM (series often up to 115 µM), for inactives: at the highest dose activation, most hits filed as activators; HEK293 GP2 PTHR1 cells, GloSensor cAMP luminescence, 1 h; 0.075% of 410,000 active; note: nearly all actives have a fitted effect of over 55% in size
Target sequence (Q03431 whole entry, looked up): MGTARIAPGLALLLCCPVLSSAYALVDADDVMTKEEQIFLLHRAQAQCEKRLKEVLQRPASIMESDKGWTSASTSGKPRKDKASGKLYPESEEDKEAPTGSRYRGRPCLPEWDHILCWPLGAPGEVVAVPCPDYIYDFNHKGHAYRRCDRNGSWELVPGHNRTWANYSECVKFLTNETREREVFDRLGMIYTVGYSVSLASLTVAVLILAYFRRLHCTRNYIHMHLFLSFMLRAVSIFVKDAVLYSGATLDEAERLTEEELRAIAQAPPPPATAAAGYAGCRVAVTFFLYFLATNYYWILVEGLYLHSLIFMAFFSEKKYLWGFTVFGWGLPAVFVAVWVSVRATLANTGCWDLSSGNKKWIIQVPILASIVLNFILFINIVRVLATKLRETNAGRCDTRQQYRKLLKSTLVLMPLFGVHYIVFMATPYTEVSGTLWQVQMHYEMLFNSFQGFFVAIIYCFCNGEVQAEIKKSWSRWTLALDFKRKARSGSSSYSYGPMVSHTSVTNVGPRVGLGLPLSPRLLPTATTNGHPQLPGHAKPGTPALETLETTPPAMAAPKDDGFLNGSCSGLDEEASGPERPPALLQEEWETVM
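HEK-293-derived GP2 cells expressing PTHR1 and a GloSensor cAMP reporter, 3,000/well, plated overnight, given luciferin plus IBMX (each 0.5 mM as added) for 1 h at 37 °C, then compound for 1 h at 37 °C. Luminescence was read after 15 min at room temperature.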
GLP1R cytotox – cytotoxic in the GLP-1 receptor inverse agonist counter-screen; HEK293 cAMP-luciferase reporter cells, luminescence, 24 h; Potency, µM (highest dose often 38.3 µM), inactives show top-dose activity change, negative = inhibition, hits mostly inhibitors; 0.13% of 410,000 active; AID 624418;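 note: loss of luciferase light is scored as toxicity; % is set by controls: 0 for no effect and ±100 for the full control effect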
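1536-well qHTS counterscreen of the MLSMR; 200 cells/uL, 12 h pre-incubation, 23 nL cpd, 24 h at 37 deg C 5% CO2, luciferase detection reagent, 12 min RT, luminescence. Inhibition = undesired.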
* marks the source's active call; other numbers are inactive results; i = inactive; u = inconclusive; x = not tested or not shown; [ ] = dose if it differs, or a comment. Calls come from the whole dose curve; as a rule, active = well fitted curve in the direction sought with a large enough effect; inconclusive = small, poorly fitted or top-dose-only effect, or another doubt; inactive = no such curve, though single readings can be large; an effect the other way counts as inactive or inconclusive. Potency is the fitted concentration of half-maximal effect.

SMILES | GLP1R inv ag | GLP-1R agonist | PTHR1 agonist | GLP1R cytotox
COc1ccc(/C=N/Nc2ccccc2)cc1Cn1nc(C)c([N+](=O)[O-])c1C | 4µM* | -2% | i | -28%
O.O.O.O.O.O.O.O=S(=O)([O-])[O-].[Co+2] | x | 5% | x | x
CCc1nn2c(=O)cc(COC(=O)c3ccccc3NC(=O)c3cccs3)nc2s1 | 3% | x | -9% | 0%
Cc1ccc(-n2nnnc2SCC(=O)Nc2ccc(N3CCN(C)CC3)cc2)c(C)c1 | 3.5µM* | 12% | -23% | -16%
COc1ccc(NC(=O)C(CC(=O)O)C(C)c2ccccc2)cc1 (configuration not stated) | 3% | 1% | i | -24%
CNc1sc(C(=O)c2cccs2)c(N)c1-c1nc2ccccc2s1 | u | 3% | -8%[57.5 µM] | u
CCN(C(=O)Cn1cc(S(=O)(=O)Cc2ccccc2Cl)c2ccccc21)c1ccccc1 | u | x | -3% | -18%
COc1ccc(Cl)cc1NC(=O)CN(C)C(=O)c1sc2ccccc2c1Cl | 5.6µM* | 21% | -17% | -33%
Cc1ccc(CN2CCC(CNC(=O)Nc3ccc(Cl)cc3)C2)cc1 (configuration not stated) | -28% | x | i | -18%
CCN1CCN(C(=O)Cn2nc(-c3ccc(Cl)cc3)ccc2=O)CC1 | 2.8µM* | 9% | -7% | 12%
COc1cc(-c2cc(C(=O)NCc3ccco3)c3ccccc3n2)cc(OC)c1OC | u | 5% | -58% | u
O=P(Cc1cccc2ccccc12)(c1ccccc1)c1ccccc1 | u | 13% | i | -14%
CCOC(=O)c1c(C)[nH]c(C)c1S(=O)(=O)NC1CCN(C(=O)OCC)CC1 | 5% | 5% | -5% | -10%
Cc1ccc(-c2nc(NCCCN(C)C)c3ccccc3n2)cc1 | 10µM* | 0% | i | -16%
CC(=O)c1nn(-c2ccccc2)cc1C(=O)c1cccc(Br)c1 | 4% | -2% | i | 1%
O=C(NCCc1ccc(C(F)(F)F)cc1)C1COc2ccccc2O1 (configuration not stated) | u | 8% | i | -3%
Cc1cccc(C)c1NC(=O)c1ccc(-c2ccc(Cl)cc2Cl)o1 | 1.6µM* | -8% | -38%[57.5 µM] | -2%
O=C(NCC[C@@H]1CC[C@@H](NC(=O)c2cnccn2)[C@@H](CO)O1)c1ccc2c(c1)OCO2 | 16% | x | i | 7%
COc1cc(-c2nc(-c3ccccc3)c(-c3ccc(Br)cc3)[nH]2)cc(OC)c1O | 11µM* | x | i | -13%
Nc1nnc(CC(=O)N/N=C/c2ccc(-c3ccc(Cl)cc3Cl)o2)s1 | -28% | -1% | i | 0%
CC(=O)CSc1nnc2c3ccccc3nc(C(C)(C)C)n12 | 9% | 12% | -18% | -1%
CCOC(=O)c1c(NC(=O)C2COc3ccccc3O2)sc2c1CC(C)(C)NC2(C)C (configuration not stated) | 3.2µM* | 5% | i | -28%
Cc1cnc(C(=O)OCc2nc3ccccc3o2)cn1 | 6% | -1% | u | 26%
